Screen size: about 1,800 compounds; about 1,400 (78%) were called active. Another 2% or so got no clear call; they are omitted.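 Rule for the calls: active = fitted curve crossing a set activation limit at or below the highest valid dose tested; inconclusive = flat fit at 30 to 70% activation, or poor fit; inactive = the rest, including signal decreases.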 The set was probably picked from earlier hits. The list is a sample of the results. Potency and affinity values are given separately.
Assay: blockers of NLG process in reporter cells – D54 ERlucT cells, luminescence, cherry-picks, dose response (AID 624491);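 note: signal gain reflects blocked N-linked glycosylation of a luciferase reporter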
Details: D54 ERlucT glycosylation luciferase reporter, 24 h, 100% = twice neutral-control luminescence; series mostly up to 19.5 µM

Activation (NLG inhibition), inactive:
CCCN(CCC)S(=O)(=O)c1ccc(C(=O)Nc2nc3c(s2)CCc2ccccc2-3)cc1, O=C(NC1CCCCC1)c1cccc2c1C(=O)c1ccc(-c3ccc(OC(F)(F)F)cc3)cc1S2(=O)=O, CCN(CC)c1cc(C)c2cc(NC(=O)c3ccccc3OC)ccc2n1, CCOC(=O)c1cc2c(ccn2C)n1CC(=O)N1CCN(c2ccccc2)CC1, CCOC(=O)c1cc2sccc2n1CC(=O)N1c2ccccc2CC1C (centres undefined), COc1ccc(-n2c(=S)[nH]c3cc(C(=O)NC4CCCCC4)ccc3c2=O)c(OC)c1, COC(=O)c1ccc2c(=O)n(Cc3ccc(C(=O)NC(C)C)cc3)c(=S)[nH]c2c1, CCN1/C(=C/c2ccc3ccccc3[n+]2CC)C=Cc2ccccc21, COc1cc(CCC(=O)Nc2nnc(C)s2)cc(OC)c1OC, Cc1noc2ncnc(Sc3ccc(Cl)cc3)c12, Cc1ccc(C)c(N2CCN(c3cnn(-c4nc5ccccc5s4)c(=O)c3Cl)CC2)c1, COc1ccc(C2NC(=S)NC3=C2CCCC3=C2SCCS2)cc1 (centres undefined), O=C(Cc1csc(Nc2nc(=S)[nH]c3ccccc23)n1)NCc1cccc(Cl)c1, CNC(=O)c1cccc2nc3ccccc3nc12, COc1cc(C2CC(=O)N(c3ccc(C)cc3)C(=O)C2)cc(OC)c1OC, CC(C)Oc1ccccc1C1CC(=O)Nc2cc3c(cc21)OCO3 (centres undefined), CCOc1ccccc1C1CC(=O)Nc2cc3c(cc21)OCCO3 (centres undefined), COc1cc(/C=C(/C(=O)c2cccs2)c2nc3ccccc3[nH]2)cc(OC)c1O, O=C(N/N=C/c1ccc2c(c1)OCO2)C1COc2ccccc2O1 (centres undefined), N#Cc1c(NC(=O)/C=C/c2ccco2)sc2c1CCCC2, COC(=O)C1=C(C(=O)OC)[C@@H]2N(Cc3ccccc3)c3ccccc3[C@@]23C[C@@H](C(=O)OC)N(C(=O)c2cc(C)oc2C)C3=N1, CC(C)C1N=C(c2ccc3c(c2)OCO3)CC(c2ccccc2O)N1 (centres undefined), CC(=O)c1ccc(OCC(O)CN2CCN(CCN3C(=O)c4cccc5cccc(c45)C3=O)CC2)cc1 (centres undefined), COc1ccc(-c2cc(C(F)F)n3ncc(C(=O)n4ccnc4C)c3n2)cc1, Cc1ccc(-c2cc(C(F)F)n3ncc(C(=O)N4CCc5ccccc54)c3n2)cc1, CC(=O)N(C(C)=O)n1c(C)nc2sc3c(c2c1=O)CCCC3, O=C1/C(=C/c2ccccc2)CCc2ccc(Cl)nc21, COc1cccc(-n2c(SCC(=O)NC3CCCCC3)nc3n[nH]c(C)c3c2=N)c1, NC(=O)c1ccc2c(=O)n3c(-c4cc(Cl)c(N)c(Cl)c4)csc3nc2c1, Cc1ccnc(NC(=O)Nc2ccc3c(c2)N(C)C(=O)CS3)c1, COC(=O)c1ccc(Oc2cc(C)nc(-n3nc(C)cc3C)n2)cc1, Cc1ccc2cc3c(N)c4c(C)ccc(C)c4nc3nc2c1, Cc1cc(N2CCN(c3ccc([N+](=O)[O-])c4cccnc34)CC2)c2ccccc2n1, Cc1ccc(N2C(=O)c3cccc4c([N+](=O)[O-])ccc(c34)C2=O)c2cccnc12, Cc1ccc2c(c1)NC(=O)[C@@]1(C)[C@@H](c3ccccc3)[C@H]3COc4ccccc4[C@@H]3N1C2=O, CCN(CC)c1ccc(/C=C/c2cccc[n+]2C)c(OC)c1, O=C(N/N=C/c1ccccn1)c1sc2ccccc2c1Cl, COc1ccc(C=C(c2nc3ccccc3s2)c2nc3ccccc3s2)cc1O, CC(=O)Nc1cccc(-c2ccnc3c2CC(C(=O)NCc2ccco2)O3)c1 (centres undefined), Nc1nc(-c2ccccn2)nc(N)c1Cc1ccc(Cl)cc1Cl, CC(=O)Nc1cccc(-c2ccnc3c2CC(C(=O)NCc2ccc(F)c(F)c2)O3)c1 (centres undefined), COc1ccc(CNC(=O)C2Cc3c(-c4ccc5c(c4)OCO5)ccnc3O2)cc1OC (centres undefined), CN(C)Cc1c(O)ccc2c1O/C(=C\C=C\c1ccccc1)C2=O, COc1ccc(OC)c(NS(=O)(=O)c2ccc(N3CCCC3=O)cc2)c1, COc1ccc(Cl)cc1/C=C/c1ccc2cccc(O)c2n1, O=C(CC(O)c1ccncc1)c1ccccc1O (centres undefined), CCOC(=O)c1[nH]c2ccc(F)cc2c1NC(=O)C(C)N1CCc2cc(OC)c(OC)cc2C1 (centres undefined), C#CC(=O)CC1(CN(Cc2ccccc2)C(=O)OC(C)(C)C)CCCCC1, CCN(CC(=O)Nc1ccccc1OC)CC(=O)Nc1ccccc1-c1ccccc1, COC(=O)c1cc(=O)n(Cc2ccc3c(c2)OCO3)c(=Nc2ccc(F)c(Cl)c2)s1, CC1=C([N+](=O)[O-])C(c2ccccc2)C2=C(N1)c1ccccc1C2=O (centres undefined), COc1cc2cc(/C=C/C(=O)c3ccco3)c(Cl)nc2cc1OC, COc1ccc([N+](=O)[O-])cc1NC(=O)CCN1CCN(CCO)CC1, NC(=O)CC(NC(=O)c1ccc(Br)cc1)c1ccc(N2CCCCCCC2)c([N+](=O)[O-])c1 (centres undefined), NC(=O)CC(NC(=O)Cc1ccc(Cl)cc1)c1ccc(NC2CC3CCC2C3)c([N+](=O)[O-])c1 (centres undefined), CC(C)Nc1ccc(C(CC(N)=O)NC(=O)Cc2ccc(Br)cc2)cc1[N+](=O)[O-] (centres undefined), NC(=O)CC(NC(=O)Cc1ccc(Br)cc1)c1ccc(NC2CCCC2)c([N+](=O)[O-])c1 (centres undefined), NC(=O)CC(NC(=O)Cc1ccc(Br)cc1)c1ccc(NCc2cc(F)ccc2F)c([N+](=O)[O-])c1 (centres undefined), CCCOc1ccc(F)cc1-c1cc(C(=O)Nc2ccc(C(C)C)cc2)[nH]n1, Oc1c(Br)cc(Br)cc1CNc1cccc2cccnc12, Nc1c(C(=O)Nc2ccc(S(=O)(=O)N3CCCC3)cc2)sc2nc3cc4c(cc3cc12)CCC4, c1ccc2c(-c3nc4ccccc4[nH]3)cccc2c1, COc1cccc(C(=O)Nc2ccc3c(c2)C(=O)c2ccccc2C3=O)c1, CCc1nn(C(C)C(=O)N2CCN(c3ccc(OC)cc3)CC2)c(=O)c2cc3occc3n12 (centres undefined)
